The values below come from PubChem BioAssay (NCATS).

Inconclusive results are not listed. Where a call stands in place of a potency, no number is given. Active and inactive are the calls of the source. Calls come from the whole dose curve; as a rule, active = well fitted inhibition curve with a large enough effect; inconclusive = small, poorly fitted or top-dose-only effect; inactive = flat fitted curve, though single readings scatter.
Potency is the fitted concentration of half-maximal effect.

In this assay the target is Ubiquitin carboxyl-terminal hydrolase 1 (Homo sapiens) (UniProt O94782). The assay is described as follows: Inhibitors of USP1/UAF1: Pilot qHTS (AID 504865). Note: nearly all actives have a fitted effect of over 35% in size. Conditions: purified USP1/UAF1, Ub-rhodamine cleavage fluorescence; series mostly up to 114 µM. The method, boiled down: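 USP1/UAF1 complex at 1 nM preincubated 15 min at room temperature with compound, then Ub-Rho substrate added at 150 nM final. Fluorescence (480/540 nm) read kinetically in 50 mM HEPES pH 7.8, 0.5 mM EDTA, 1 mM TCEP, 0.1 mg/ml BSA, 0.01% Tween-20.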
Chain of Ubiquitin carboxyl-terminal hydrolase 1 (Homo sapiens) (O94782 whole entry, looked up): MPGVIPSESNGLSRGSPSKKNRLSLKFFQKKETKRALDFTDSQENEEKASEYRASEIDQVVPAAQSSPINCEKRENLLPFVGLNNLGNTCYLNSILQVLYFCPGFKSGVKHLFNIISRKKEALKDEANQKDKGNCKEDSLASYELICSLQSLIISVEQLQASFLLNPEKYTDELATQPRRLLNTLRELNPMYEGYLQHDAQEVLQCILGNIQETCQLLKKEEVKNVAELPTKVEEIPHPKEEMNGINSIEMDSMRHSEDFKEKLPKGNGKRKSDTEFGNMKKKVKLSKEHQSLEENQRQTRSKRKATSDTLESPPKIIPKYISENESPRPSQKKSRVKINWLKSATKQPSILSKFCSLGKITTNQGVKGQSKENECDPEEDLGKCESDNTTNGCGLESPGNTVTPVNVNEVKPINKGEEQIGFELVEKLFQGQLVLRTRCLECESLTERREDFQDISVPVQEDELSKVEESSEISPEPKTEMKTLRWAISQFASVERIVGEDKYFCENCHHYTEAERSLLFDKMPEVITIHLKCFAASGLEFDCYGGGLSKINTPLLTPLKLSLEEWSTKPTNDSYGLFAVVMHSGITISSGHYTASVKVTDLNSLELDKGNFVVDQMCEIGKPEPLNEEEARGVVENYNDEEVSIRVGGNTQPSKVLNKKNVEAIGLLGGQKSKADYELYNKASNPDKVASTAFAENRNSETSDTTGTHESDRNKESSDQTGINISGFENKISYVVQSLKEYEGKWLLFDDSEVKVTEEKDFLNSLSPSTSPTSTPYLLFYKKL
`C[C@@H](C1=C(CCN(C)C)Cc2ccccc21)c1ccccn1`: the Potency entry is “inactive”. For `Cc1ccc2c(Cl)cc(Cl)c(O)c2n1` the value was “inactive”; for `Nc1c[n+](N2CCOCC2)no1`, “inactive”.

With `O=C(CCCCC(=O)Nc1c(I)cc(I)c(C(=O)O)c1I)Nc1c(I)cc(I)c(C(=O)O)c1I`, the Potency entry was “inactive”. For `Cc1ncc(CO)c(CO)c1O` the value was “inactive”; for `Nc1c2ccccc2nc2ccccc12`, “inactive”.

With `O=C(Nc1ccc(Cl)cc1)Nc1ccc(Cl)c(Cl)c1`, the Potency result is “inactive”. As to `CCOC(=O)NNc1nncc2ccccc12`, the Potency result was “inactive”. In the case of `CN1CCCN(C(c2ccccc2)c2ccc(Cl)cc2)CC1` (configuration not stated), the Potency entry was “inactive”.

For the compound `Nc1ccc2cc3ccc(N)cc3nc2c1`, the Potency entry was “inactive”. For `Cc1ccc(O)cc1` the value was “inactive”; for `CC(=O)OCC[N+](C)(C)C`, “inactive”; for `Cc1cc(C(C)(C)C)c(O)c(C(C)(C)C)c1`, “inactive”. For `CN(C(=O)C(Cl)Cl)c1ccc(OC(=O)c2ccco2)cc1` the value was “inactive”; for `CC(=O)OC/C=C(C)/C=C/C=C(C)/C=C/C1=C(C)CCCC1(C)C`, “inactive”. Turning to `Nc1ncnc2nc[nH]c12`, the Potency result is “inactive”.

For the compound `CCCCCCCCCCCCCCCC[N+](C)(C)Cc1ccccc1`, the Potency was 50.1 µM (active). The entry for `OCc1c[nH]c2ccccc12` is “inactive”; for `COC(=O)c1c(Cl)c(Cl)c(C(=O)OC)c(Cl)c1Cl` it is “inactive”. On to `CN1CCC(Nc2ncc3ncnc(Nc4ccc(F)c(Cl)c4)c3n2)CC1`, for which the Potency result was “inactive”. As to `COc1cc(C=O)ccc1O`, the Potency entry was “inactive”. For `NCC(=O)O` the value was “inactive”.
